This note sets out measurements from the supplement of paper PMC10681739.
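Note: Full-length recombinant human RUNX1 bound to double-stranded 36-bp genomic probes on a high-density microarray, scored as Alexa488 fluorescence per spot via anti-RUNX1 antibody, median of four replicate spots.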

Sequence of RUNX1 (Q01196 whole entry): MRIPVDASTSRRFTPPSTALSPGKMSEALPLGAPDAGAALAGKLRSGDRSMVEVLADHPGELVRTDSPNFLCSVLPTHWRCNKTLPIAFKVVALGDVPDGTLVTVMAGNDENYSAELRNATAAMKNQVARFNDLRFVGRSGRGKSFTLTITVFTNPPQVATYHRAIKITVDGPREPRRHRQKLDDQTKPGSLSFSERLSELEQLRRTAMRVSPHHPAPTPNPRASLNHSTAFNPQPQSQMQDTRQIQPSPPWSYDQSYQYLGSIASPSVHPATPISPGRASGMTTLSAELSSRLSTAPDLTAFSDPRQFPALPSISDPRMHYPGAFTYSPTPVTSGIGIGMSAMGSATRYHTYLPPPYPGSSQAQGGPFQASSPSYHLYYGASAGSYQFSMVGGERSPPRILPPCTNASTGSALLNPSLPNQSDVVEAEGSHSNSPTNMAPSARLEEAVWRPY

The assay deals with RUNX1 (UniProt Q01196). As to the kind of experiment: RUNX1 binding intensity (PBM fluorescence), RUNX1 alone (arbitrary fluorescence units); higher = stronger binding. Conditions: RUNX1 concentration 2 nM; ETS1 concentration 0 nM. The protocol:
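Cooperative gcPBM on 36-bp genomic probes with neighbouring ETS1 and RUNX1 sites. Recombinant human RUNX1 (2 nM) was incubated alone or with ETS1 (25 nM) and detected with anti-RUNX1 antibody plus Alexa488 secondary. Values are medians over 4 replicate spots; the RUNX1+ETS1 data were normalised to the RUNX1-only data. The probes sit in constant array flanks that are not printed.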
The sequence CCCATTTCCTGCTCTCCAGAGTTAACCACTGAAGTC had an RUNX1 binding intensity of 1440.

For the sequence GTTGGGCTTTGAGGATGTGGGTTCTAGAAGTTTACA, the RUNX1 binding intensity is 890.

AGCGACAGCGGATGCTCTCTGGCCGCAACATTCTTT showed an RUNX1 binding intensity of 769.

In turn, CATGTGCTTCCGGCTTGATCTGTGGTTATTCTGGTT registered an RUNX1 binding intensity of 1270.

In the case of CCTGCAGCAACAGGATGTGGTTTGAAAGGATGAAAG, the RUNX1 binding intensity is 778.

Turning to TATCTCCTATCTCCAGGAAGTGGTTAGCCCTAGGAG, the RUNX1 binding intensity amounted to 811.

In the case of CTAGCAGGAAACAGACAGACCCAGCCACAGAATCTC, the RUNX1 binding intensity stood at 919.

In turn, TGAAGCAGGCGGAAGTGCTGTGGTTTCTGGCGACTG had an RUNX1 binding intensity of 939.

For the sequence CACCTCCTCTCCGGATGCGGTTTGTTCTGCTTGTAG, the RUNX1 binding intensity turned out to be 2210.

The sequence CATTCAGTAAAAGGATGTGGTTTAGAACAGATGAAA yielded an RUNX1 binding intensity of 958.

In turn, GAAGGAAGTGGAGACAGTAAGGGGAAACCACAAACC yielded an RUNX1 binding intensity of 922.

AAATACCAGCCCACTTCCTGTGGCTTTGATCTGCAG showed an RUNX1 binding intensity of 855.

As for AAGAAAAAGGGAGGATGTGGTTTAGCAAAAGCACTG, the RUNX1 binding intensity came out at 920.

In turn, GAGGGACAGGATGCCGCCAGGAACCACAAGAGCTTC showed an RUNX1 binding intensity of 844.

Regarding TTTATCATGAATGCAGGATGTGGGCAGACTCACAGC, the RUNX1 binding intensity turned out to be 691.

Regarding GGGGCAGCTTCCGGCAGGAGAGCCCGCATTCACGGC, the RUNX1 binding intensity stood at 1370.

As to ACAGATAGTGATATCCTGTGGTCAATTCCCTCCCCT, the RUNX1 binding intensity came to 1030.

Consider GCGCAAAGCCGGAAGGAGGGGTTTGCGGCTGGGGAG, for which the RUNX1 binding intensity was found to be 769.

ATGGCGGAGCGGAAGTCCCAGCCACAACGCGAAAAG came in with an RUNX1 binding intensity of 782.

GCTAGACAGGAAACAGTGAGCTTCTGTGGGCAGGAG returned an RUNX1 binding intensity of 758.

For CTGACGCATTTCCGGCCTTTGCGGTTGATCGGTCAT, the RUNX1 binding intensity was 4410.

For the sequence AACAGGCAAAGGACAGGATGTGGTGAGCGTCGGCCC, the RUNX1 binding intensity amounted to 774.

As to AGTGCAGAGTGGACAGGATGTGGTGGAGGTGAGAGA, the RUNX1 binding intensity came to 723.

Regarding AGCACCCGGAAGTCGGAGCTGCGCACGCACCGCGGG, the RUNX1 binding intensity is 751.

Turning to CATAGACCGGATGCCTCGTCAACCACAGAAACCAAT, the RUNX1 binding intensity was found to be 1000.

On to GCACCCGGCACTACTTCCCGACCCGCATCCCCCGCC, for which the RUNX1 binding intensity worked out at 1260.

Regarding TTCTGTAGCTTAGGATGTGGGTTTCTTTGTTTCTGA, the RUNX1 binding intensity is 926.

GCGCGGCCCGGAAGGGGGTAACCGCTGAGTCTTTGA yielded an RUNX1 binding intensity of 784.

Regarding TTGCCATTCCAGGAAATGAGCTTACCACATTGACTG, the RUNX1 binding intensity worked out at 798.

As to GACTTTTACGGAAATAGCAGTCCAAAACCGCGTCTA, the RUNX1 binding intensity is 868.

Regarding GAGAAACAGGAAGAGGGGTGGTGGTTACGGAACACG, the RUNX1 binding intensity came out at 807.

In turn, AACAGGAAGTGGTCTTAGAGATCATGCGGTTCAGAG had an RUNX1 binding intensity of 787.

TCCTCCCACGGGAAGTGCCGTAGGACCGCAGCCCGA returned an RUNX1 binding intensity of 812.

CAAGAGAAAGGAAGTGGAAGCTCTTGTGGTCTGGAA had an RUNX1 binding intensity of 733.

Regarding TGGGGACCACTGTCAGGATGTGGTCACTGGAGTCAC, the RUNX1 binding intensity was 831.

The sequence TTCACTTCCACCACTTCCTGTGGGTTTTGTTCATCC gave an RUNX1 binding intensity of 1530.

In turn, ACTGAACAAACCGGATGTGGTTGCCACCTGCAATCT returned an RUNX1 binding intensity of 848.

Turning to ATTTCGCTGAAAACAGGAAACCACGAAGCCCAGATG, the RUNX1 binding intensity amounted to 899.

The sequence GTGGGGCAGGATGTGCTTGCCTGGCTGCGGTTGGAC showed an RUNX1 binding intensity of 877.

Turning to TCTCGTCCGGTCCTTGCTCCCCCTCCCCGCAGCGCT, the RUNX1 binding intensity amounted to 1090.
